ST2 inh: IL1RL1 inhibition; Q01638; AlphaLISA ST2-Fc/biotin-IL-33 interaction, 1 h; inhibition, % for hits at 17 µM; 2.3% of 78,000 active; in the data active means inhibition above about 30%
Target sequence (Q01638 whole entry, looked up): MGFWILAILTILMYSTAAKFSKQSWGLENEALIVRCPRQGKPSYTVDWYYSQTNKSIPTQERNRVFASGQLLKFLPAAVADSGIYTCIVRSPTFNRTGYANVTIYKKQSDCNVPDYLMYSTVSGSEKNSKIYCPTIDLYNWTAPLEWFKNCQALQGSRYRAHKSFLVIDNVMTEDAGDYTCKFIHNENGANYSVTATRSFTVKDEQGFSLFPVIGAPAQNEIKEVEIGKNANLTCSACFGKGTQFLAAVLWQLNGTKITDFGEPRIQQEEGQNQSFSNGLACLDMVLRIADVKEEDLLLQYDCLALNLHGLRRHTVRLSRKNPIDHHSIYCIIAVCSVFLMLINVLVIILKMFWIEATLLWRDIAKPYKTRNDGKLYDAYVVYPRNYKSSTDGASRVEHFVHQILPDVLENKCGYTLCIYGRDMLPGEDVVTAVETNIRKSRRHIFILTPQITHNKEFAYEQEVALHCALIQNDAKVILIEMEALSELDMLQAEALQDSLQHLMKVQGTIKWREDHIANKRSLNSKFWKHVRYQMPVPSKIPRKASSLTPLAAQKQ
Hits are given with their value. This excerpt belongs to a sample that is enriched for hits.

How did COc1ccc2[nH]c3c(c2c1)CCNC3=O do in these assays?
ST2 inh: inactive

What do the screens show for `COc1ccccc1C(CC(=O)O)c1ccco1` (centres undefined)?
ST2 inh: inactive

What do the screens show for `COc1ccc(NC(=O)CC2CCCCC2)c([N+](=O)[O-])c1`?
ST2 inh: 40%

How did CCOc1cc2c(cc1OCC)C1C(C(=O)NC3CCCCCC3)c3ccccc3C(=O)N1CC2 (centres undefined) do in these assays?
ST2 inh: inactive

Results for COc1ccc(C(=O)Nc2ccc(NC(=O)C(C)C)cc2)cc1Br ?
ST2 inh: inactive

What do the screens show for `COc1ccccc1N1CCN(c2ccc([N+](=O)[O-])c3cccnc23)CC1`?
ST2 inh: 31%

How did N#Cc1cc2c(=O)n3ccccc3nc2n(CCc2ccccc2)c1=N do in these assays?
ST2 inh: inactive

Results for CCc1cccc(NC2CC(=O)N(c3cccc(Cl)c3)C2=O)c1 (centres undefined) ?
ST2 inh: inactive

How did O=C1CC(N2CCOCC2)C(=O)N1c1cccc(Cl)c1 (centres undefined) do in these assays?
ST2 inh: inactive

What do the screens show for `COc1ccc(C(=O)/C=C(\C)c2ccc(OC)cc2)cc1`?
ST2 inh: 43%

Results for CCc1ccc2[nH]cc(C(=O)c3ccc(Cl)cc3)c(=O)c2c1 ?
ST2 inh: inactive

What do the screens show for `OC(Cc1ccccc1)c1ccccc1` (centres undefined)?
ST2 inh: inactive

How did CCc1ccc(S(=O)(=O)NCC(=O)O)cc1 do in these assays?
ST2 inh: inactive

How did CCc1ccc(NS(=O)(=O)c2ccc(OC)cc2)cc1 do in these assays?
ST2 inh: inactive

Results for COc1cc(O)c2c(c1)OC(c1ccc(O)c(O)c1)CC2=O (centres undefined) ?
ST2 inh: inactive

Results for CSc1ccccc1NC(=O)c1noc2c1CCCCC2 ?
ST2 inh: inactive

Results for COc1ccc(OC)c(/C=C2/SC(=Nc3ccc(C)cc3)NC2=O)c1 ?
ST2 inh: inactive

Results for Cc1cc(C(F)(F)F)nc(N2CCc3ccccc3C2)n1 ?
ST2 inh: inactive

Results for COc1ccc(C(C)N(C)C(=O)/C=C/c2cnn(C)c2)cc1 (centres undefined) ?
ST2 inh: inactive

How did CCOC(=O)c1[nH]c2ccccc2c1NC(=O)C(C)(C)Oc1ccc(Cl)cc1 do in these assays?
ST2 inh: inactive

How did N#Cc1ccc(Oc2ccc(C(=O)c3ccccc3)cc2)cc1C#N do in these assays?
ST2 inh: inactive

Results for C=C(C)CC(Nc1ccc(OC)cc1)c1ccco1 (centres undefined) ?
ST2 inh: 37%

What do the screens show for `O=C(COc1ccccc1)OCC(=O)N1c2ccccc2Sc2ccccc21`?
ST2 inh: inactive

What do the screens show for `O=C(c1ccccc1)c1cccc(N2C(=O)c3cccnc3C2=O)c1`?
ST2 inh: inactive

How did Cc1nc2c(ccc3nc(NC(=O)c4ccccc4)sc32)s1 do in these assays?
ST2 inh: inactive

How did CC(C)OCCNC(=O)CC1C(=O)NCCN1Cc1ccccn1 (centres undefined) do in these assays?
ST2 inh: inactive

How did COc1cc(/C=C2/C(=O)N(c3ccc(Cl)c(Cl)c3)N=C2C)cc(OC)c1O do in these assays?
ST2 inh: 35%

Results for CC(O)CNc1ccc(C(F)(F)F)cc1[N+](=O)[O-] (centres undefined) ?
ST2 inh: inactive

What do the screens show for `CC(C)CC1CC2C(O1)c1ccccc1OC2(C)C` (centres undefined)?
ST2 inh: inactive

How did COc1ccc(C2C(C(=O)NCCN(C)C)c3cc(OC)c(OC)cc3C(=O)N2C)cc1 (centres undefined) do in these assays?
ST2 inh: 33%

What do the screens show for `Cc1ccc(OCC(=O)Nc2cccc(-c3nnc(-c4ccco4)o3)c2)cc1C`?
ST2 inh: inactive

How did FC(F)(F)c1ccc(-c2noc(CN3CCCC(CN4CCOCC4)C3)n2)cc1 (centres undefined) do in these assays?
ST2 inh: inactive

Results for CC(Cn1cnc2ccccc21)C(=O)O (centres undefined) ?
ST2 inh: inactive

How did O=[N+]([O-])c1ccc(-c2cn3ccsc3n2)cc1 do in these assays?
ST2 inh: inactive

How did O=C1C=CC(=O)C(C2=C3C(=O)N(CCc4ccccc4)CC(=O)N3CCC2)=C1 do in these assays?
ST2 inh: 38%

How did O=C1Nc2ccc(Br)cc2C(O)(C(=O)NC2CCCCC2)N1c1ccc(Cl)cc1 (centres undefined) do in these assays?
ST2 inh: inactive

Results for C/C(=N/OCC(=O)Nc1sc2c(c1C#N)CC(C)(C)NC2(C)C)c1cccs1 ?
ST2 inh: inactive

Results for CC(=O)c1sc(NC(=O)c2ccc(S(=O)(=O)N3CCc4ccccc43)cc2)nc1C ?
ST2 inh: inactive

How did COc1ccc(NC2=CC(=NS(=O)(=O)c3cc(C)ccc3C)c3ccccc3C2=O)cc1 do in these assays?
ST2 inh: 95%

What do the screens show for `COc1ccc(C2(C(=O)N3CCCC(O)(CO)C3)CC2)cc1` (centres undefined)?
ST2 inh: inactive

What do the screens show for `O=c1oc2c(Cl)cc(NS(=O)(=O)c3ccc(Cl)cc3)cc2s1`?
ST2 inh: inactive

What do the screens show for `Cc1ccc(C(=O)NN2C(=O)C3C(C2=O)[C@@H]2C=C[C@H]3[C@H]3C[C@H]32)cc1` (some centres undefined)?
ST2 inh: inactive

How did CCOc1ccc(/C=C2\C(=O)NN(c3cccc(Br)c3)C2=O)cc1OCC do in these assays?
ST2 inh: inactive

Results for CC(=O)c1ccc(N=Cc2ccc(C=Nc3ccc(C(C)=O)cc3)cc2)cc1 ?
ST2 inh: inactive

Results for Cc1cc(Nc2ccc(N(C)C)cc2)c2cc(Cl)ccc2n1 ?
ST2 inh: 39%

Results for COc1ccc(-c2nc(S(=O)(=O)c3ccc(Cl)cc3)c(NCc3ccco3)o2)cc1 ?
ST2 inh: inactive

Results for N#C/C(=C\c1ccc(I)cc1)c1nc(-c2ccc([N+](=O)[O-])cc2)cs1 ?
ST2 inh: inactive

What do the screens show for `CN(C)c1ccc(C(=O)Nc2nc3c(ccc4ccccc43)s2)cc1`?
ST2 inh: inactive

How did O=C(CCN1C(=O)C2C3C=CC(CC3)C2C1=O)Nc1ccc(OC(F)(F)F)cc1 (centres undefined) do in these assays?
ST2 inh: inactive

What do the screens show for `Cc1cc(C)n(CCC(=O)N2CC[C@@H](c3sccc3C)[C@H](O)C2)c(=O)n1`?
ST2 inh: inactive

How did COc1cc(C(=O)Nc2c3c(nn2C(C)(C)C)CSC3)cc(OC)c1OC do in these assays?
ST2 inh: inactive

How did CC(C)c1cc(C2CCCN2C(=O)c2cnn3c2CCCC3)no1 (centres undefined) do in these assays?
ST2 inh: 32%

Results for CCN(CC)S(=O)(=O)c1ccc2c(c1)NC(=O)CS2 ?
ST2 inh: inactive

What do the screens show for `COC(=O)c1ccccc1-c1ccc(-c2nc3sc4c(c3c(=O)[nH]2)CCCC4)o1`?
ST2 inh: inactive

How did NC1=NC(=O)C(CC(=O)Nc2ccc(OC(F)F)cc2)S1 (centres undefined) do in these assays?
ST2 inh: inactive

How did NC(=O)C1CCN(c2nc(O)c(C3=c4ccccc4=NC3=O)s2)CC1 do in these assays?
ST2 inh: inactive

How did N#CC1=C(N)Oc2cc(O)c(Cl)cc2C1c1ccc(F)cc1 (centres undefined) do in these assays?
ST2 inh: inactive

What do the screens show for `O=C(Cn1cnc2c(oc3ccccc32)c1=O)Nc1ccc2c(c1)OCO2`?
ST2 inh: inactive
